Laboratory results reported in PubChem BioAssay AID720530 (The Scripps Research Institute Molecular Screening Center, 2013).
Out of some 1,000 compounds screened, about 260 (26%) were called active. Only a sample is shown. A number with no mark means an inactive call. No stated cut-off is given here; in the data, active means inhibition above about 21%; inactive means the rest.

Molecular target: E3 ubiquitin-protein ligase UHRF1 (Homo sapiens) (UniProt Q96T88)
Test: UHRF1 methylated DNA binding inhibitors, counter-screen for MBD2 inhibitor project, biochemical, TR-FRET, human UHRF1 (AID 720530);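 further: UHRF1 SRA domain binding a labeled hemimethylated CpG hairpin DNA; 0% = vehicle only and 100% = reference inhibitor with vehicle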
Settings: UHRF1 binding to methylated oligonucleotide, at 4.4 µM, active compounds read high

Sequence of E3 ubiquitin-protein ligase UHRF1 (Homo sapiens) (Q96T88 whole entry, looked up, the tested form may be a part): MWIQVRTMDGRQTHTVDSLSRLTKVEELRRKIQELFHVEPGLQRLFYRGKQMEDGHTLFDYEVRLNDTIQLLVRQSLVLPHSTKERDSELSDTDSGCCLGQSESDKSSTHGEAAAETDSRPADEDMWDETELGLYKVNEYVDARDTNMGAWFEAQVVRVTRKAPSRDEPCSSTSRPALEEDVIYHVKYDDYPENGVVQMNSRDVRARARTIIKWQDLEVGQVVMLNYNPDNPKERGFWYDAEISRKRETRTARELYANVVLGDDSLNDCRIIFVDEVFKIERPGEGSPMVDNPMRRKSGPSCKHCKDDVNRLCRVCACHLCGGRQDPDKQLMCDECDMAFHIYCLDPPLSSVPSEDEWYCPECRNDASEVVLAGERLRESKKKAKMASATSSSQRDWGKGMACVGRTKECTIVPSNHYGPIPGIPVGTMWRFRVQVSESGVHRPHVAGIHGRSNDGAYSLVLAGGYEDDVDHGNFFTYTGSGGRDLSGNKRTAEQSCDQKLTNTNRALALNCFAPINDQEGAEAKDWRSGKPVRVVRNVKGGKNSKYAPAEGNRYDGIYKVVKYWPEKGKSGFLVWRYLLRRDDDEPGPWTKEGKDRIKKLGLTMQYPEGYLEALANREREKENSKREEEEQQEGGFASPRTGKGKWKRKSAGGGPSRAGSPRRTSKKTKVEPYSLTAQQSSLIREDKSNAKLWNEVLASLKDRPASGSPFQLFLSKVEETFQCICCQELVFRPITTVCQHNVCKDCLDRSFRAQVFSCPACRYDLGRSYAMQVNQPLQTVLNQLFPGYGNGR

SMILES | inhibition
COc1ccc(-n2cc(-c3ccccc3)c3c(=S)nc[nH]c32)cc1 | -1.36%
CO/N=C(/CS(=O)(=O)c1ccc(Br)cc1)c1ccc(OC)cc1 | 5.83%
COc1ccc2c(c1)c(=Cc1ccc(N(C)C)cc1)c1cc(-c3ccccc3)[n+](C)n12 | 83.9% (active)
CNC(=O)C[C@H]1C(=O)N(c2ccc(OC)cc2)C[C@@H]1Cc1ccccc1 | 5.54%
CCOC(=O)CCP(=O)(O)C(O)(c1ccccc1)c1ccccc1 | 4.07%
COC(=O)c1cn(C)c2ccc(S(=O)(=O)N3CC(C)CC(C)C3)cc2c1=O (stereo not given) | 14.2%
O=C(c1n[nH]c2c1CCC2)N1CCCC(Nc2cccc(F)c2)C1 (stereo not given) | 6.16%
CCOc1ccc(N(CC(=O)NCCOc2ccccc2OC)S(=O)(=O)c2ccccc2)cc1 | 11%
CCOC(=O)C1C(=O)OC2(CCCC2)C1C(=O)OCC (stereo not given) | 1.98%
Cc1ccc(C(=O)Nc2ccc3c(c2)OCO3)cc1S(=O)(=O)N1CCCCC1 | 4.99%
C=CCN1C(=O)c2ccc(C(=O)N3CCC(C(=O)OCC)CC3)cc2C1=O | 4.16%
COC(=O)c1ccc(CSc2nncn2N)cc1 | 9.29%
Cc1cc(C)c2nc3nc(C)cc(C)c3c(N)c2c1 | 46.3% (active)
C=CCN(C(=O)[C@@H](CCCC)[C@@H](O)c1ccc(Cl)cc1)c1ccccc1 | 6.35%
Cc1cccc(NC(=O)C[C@H]2CC[C@H]3[C@@H](COc4ccc(NC(=O)Nc5ccccc5)cc4C(=O)N3C)O2)c1 | 0.48%
O=c1ccc2c(-c3ccccc3S(=O)(=O)O)c3ccc(O)c(O)c3oc-2c1O | 73.8% (active)
COc1ccccc1C(=O)NNC(=O)CCN1C(=O)/C(=C\c2ccccc2)SC1=S | 7.6%
COC(=O)c1ccc2nc(-c3cccc(Br)c3)c(Cc3ccc(OC)cc3C)n2c1 | 12.2%
CCOc1ccc(S(=O)(=O)N2CCC(c3ccccc3)CC2)cc1C(=O)O | 0.13%
CN(C(=O)COC(=O)c1cc(-c2ccco2)nc2ccccc12)C1CCS(=O)(=O)C1 (stereo not given) | 35.3% (active)
CCOc1cc(N2CCOCC2)c(OCC)cc1NC(=O)c1cc(C)nc2ccccc12 | 7.08%
Brc1ccc(-c2n(-c3ccccn3)c3ccccc3[n+]2-c2ccccn2)cc1 | 22.7% (active)
Cc1c(C=O)n(C)n(-c2ccccc2)c1=O | 0.66%
COC(=O)[C@]12C[C@H](CC(=O)NCCC(C)C)C(=O)N(CCc3ccc(OC)c(OC)c3)C1=C[C@H](C(C)(C)C)O[C@@H]2C | 7.24%
C=CC1=C(C(=O)O)N2C(=O)[C@@H](NC(=O)/C(=N\OCC(=O)O)c3csc(N)n3)[C@H]2SC1 | 106% (active)
CCOC(=O)c1ccc(-n2c(CCC(=O)O)ccc2-c2ccccc2)cc1 | 7.24%
CCOc1ccc(-n2c(SCC(=O)Nc3ccc(OC)cc3)nc3sc4c(c3c2=O)CCN(C)C4)cc1 | 6.75%
Cc1c(NS(=O)(=O)c2cc(C(=O)NCCc3ccc(F)cc3)cc(Cl)c2Cl)c(=O)n(-c2ccccc2)n1C | 3.95%

SMILES | inhibition
Cc1ccc(Cc2cnc(N)s2)o1 | 7.64%
COC(=O)c1cccc(NC(=O)c2cccc(N3C(=O)CCC3=O)c2)c1 | 6.97%
Cc1ccc(C)c(NC(=O)c2ccc(OC(=O)c3ccco3)cc2)c1 | 8.96%
COc1ccc(COC[C@H](CC(C)C)N2CCN(C(=O)c3cccc(C(F)(F)F)c3)CCC2=O)cc1 | 8.9%
c1ccc2cc3c(NCCN4CCOCC4)ccnc3cc2c1 | 21.8% (active)
COc1ccc(CNC(=O)c2c[nH]c3c(OC)cc(OC)cc3c2=O)cc1 | 5.78%
CC(C)Oc1ccc(C2NC(=O)NC2=O)cc1 (stereo not given) | 6.8%
CC(=O)c1ccccc1NC(=O)COC(=O)C1COc2ccccc2O1 (stereo not given) | 2.18%
CN(C)[C@@H]1C(=O)C(C(N)=O)=C(O)[C@@]2(O)C(=O)C3=C(O)c4c(O)ccc(Cl)c4[C@@H](O)[C@H]3C[C@@H]12 | 12.2%
Cc1cccc(CN2CCN(C3CN(Cc4cn(Cc5cc(C)cc(C)c5)nn4)S(=O)(=O)C3)CC2)c1 (stereo not given) | 9.39%
CN(C)CCNC(=O)c1ccc(Cl)c2cc3ccccc3nc12 | 39.7% (active)
CC(C)c1nc(CNC(=O)CC2C(=O)NCCN2Cc2cccc(F)c2F)cs1 (stereo not given) | 9.89%
C=CCn1c(=S)[nH]c2scc(-c3ccco3)c2c1=O | 47.7% (active)
COc1nc(N(C)C)nc(N2CC(=O)N(CCNS(=O)(=O)c3ccc(C)cc3)C2=N)n1 | 6.8%
CCOc1cc(-c2noc(CCCC(=O)NC3CCCCC3)n2)ccc1OC | 4.27%
COc1ccc(OCc2cc(C(=O)NCC3(C)COC3)no2)c(Cl)c1 | 2.8%
O=C(CC1CCCCC1)Nc1c2c(nn1-c1ccc(F)cc1)CS(=O)(=O)C2 | 5.19%
CCOC(=O)c1sc(NC(=O)CCN2CCOCC2)c(C(=O)OCC)c1C | -14.4%
CCN(CC)CCOc1ccc2c(c1)C(=NNC(=O)c1ccccn1)c1cc(OCCN(CC)CC)ccc1-2 | 108% (active)
Nc1ccccc1C(=O)NC1CCCCNC1=O (stereo not given) | 4.32%
CCOc1ccc(NC(=O)c2cc(C)nc3ccccc23)cc1 | 3.69%
COC(=O)c1c(NC(=O)c2ccc(S(=O)(=O)N3CCOCC3)cc2)sc2c1CCN(C(C)C)C2 | 29.1% (active)
Cc1ccccc1NC(=O)CN1C(=O)N/C(=C\c2cccn2-c2cccc(C(=O)O)c2)C1=O | 56.5% (active)
COc1ccc2[nH]c3c(C)c4cc[n+](C)cc4c(C)c3c2c1 | 94.4% (active)
COC(=O)c1ccc2nc(C3CCCCC3)c(Cc3cccc(F)c3)n2c1 | 5.68%
Cc1ccc(-c2ccnc3nc(Sc4ncc(C(F)(F)F)cc4Cl)nn23)cc1 | 8.79%
C=C1c2c(Cl)ccc(O)c2C(O)=C2C(=O)[C@]3(O)C(O)=C(C(N)=O)C(=O)[C@@H](N(C)C)[C@@H]3[C@@H](O)C12 (stereo not given in full) | 19.2%
